This passage reports inhibition results from PubChem BioAssay AID602230 (The Scripps Research Institute Molecular Screening Center, 2012).

Each structure is given as a SMILES string. The campaign covered roughly 1,400 compounds. About 450 (32%) were called active. The list is a sample of the results. Values without a mark were called inactive. Cut-off read from the data, not from the text of the source: active = inhibition above about 16%; inactive = the rest.

Lon protease (Escherichia coli (strain K12)), sequence (P0A9M0 whole entry, looked up): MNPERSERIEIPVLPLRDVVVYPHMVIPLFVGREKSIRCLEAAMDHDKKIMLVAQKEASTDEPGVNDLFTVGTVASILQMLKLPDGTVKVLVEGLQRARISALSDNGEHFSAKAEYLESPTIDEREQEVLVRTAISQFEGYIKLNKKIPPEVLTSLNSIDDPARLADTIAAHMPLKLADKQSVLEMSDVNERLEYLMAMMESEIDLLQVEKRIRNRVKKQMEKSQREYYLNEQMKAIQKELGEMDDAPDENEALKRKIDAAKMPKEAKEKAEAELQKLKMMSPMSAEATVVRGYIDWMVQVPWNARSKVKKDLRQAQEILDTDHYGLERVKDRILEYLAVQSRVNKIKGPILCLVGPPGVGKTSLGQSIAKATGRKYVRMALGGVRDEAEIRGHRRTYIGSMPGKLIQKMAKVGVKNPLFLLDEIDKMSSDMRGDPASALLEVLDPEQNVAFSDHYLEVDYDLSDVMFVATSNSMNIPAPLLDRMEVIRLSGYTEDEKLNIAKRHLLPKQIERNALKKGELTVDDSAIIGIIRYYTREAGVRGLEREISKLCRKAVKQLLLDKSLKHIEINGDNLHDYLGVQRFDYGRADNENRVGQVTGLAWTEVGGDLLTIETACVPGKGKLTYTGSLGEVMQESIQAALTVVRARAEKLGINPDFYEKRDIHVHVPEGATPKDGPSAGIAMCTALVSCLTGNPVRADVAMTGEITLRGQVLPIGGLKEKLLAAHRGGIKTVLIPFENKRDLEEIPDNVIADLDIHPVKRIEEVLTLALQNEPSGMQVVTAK

The test has as its target Lon protease (Escherichia coli (strain K12)) (UniProt P0A9M0). Kind of test: E. coli Lon protease inhibitor retest, confirmation, biochemical, fluorescence polarization (AID 602230).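 Note: 0% = enzyme with probe and DMSO and 100% = no enzyme.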 The following applies: purified E. coli Lon, at 7.94 µM, active compounds read high.
Consider `COc1ccc2[nH]c(C)c(CCN(Cc3cccs3)C(=S)Nc3ccccc3OC)c2c1`, for which the inhibition was 3.35%. With `O=C1c2cccc3c([N+](=O)[O-])ccc(c23)C(=O)N1CC1CCCO1` (stereo unspecified) the figure was 34.9% (active). Take `Oc1ccc2ccccc2c1N=Nc1nccs1`: the inhibition was 3.97%. Next, `COCCNC(=O)Nc1ccc2nc(-c3ccco3)c(-c3ccco3)nc2c1`: 23.4% (active). With `CCOCCN(C=O)c1cccc(OC)c1` the figure was -7.16%. In the case of `COc1ccc(-c2nc(CS(=O)CC(=O)NCc3ccccn3)c(C)o2)cc1` (stereo unspecified), the inhibition was 64.8% (active). With `Cc1ccc(NC(=O)Cc2nnc(SCC(=O)Nc3nncs3)n2C)cc1` the figure was -64.9%; with `CCCCOCCCNC(=O)C[C@@H]1C[C@@]2(C(=O)OC)CCCCC=C2N(CCC2=CCCCC2)C1=O`, 9.11%.

As to `CCN(CC)CCCNC(=O)c1cn(C)c2ccc(S(=O)(=O)N(C)C3CCCCC3)cc2c1=O`, the inhibition was -0.99%. Next, `Cc1coc2c(O)cc3c(c12)OC1(N2CCCCC2)C(=O)NCCCC31` (stereo unspecified): 6.1%; `COc1cc(C(=O)NCc2ccc3c(c2)cc(C)n3C)cc(OC)c1OC`: -12.4%; `Cc1ccccc1Nc1nc(N)nc(CN2CCN(c3ccccn3)CC2)n1`: 3.69%. With `COC(=O)C[n+]1cccc2ccccc21` the figure was 116% (active). On to `COc1ncnc2c1N=C1CC(C)(C)CC(N)=C1S2`, for which the inhibition was 111% (active). Next, `COc1ccc(OC)c(NC(=O)Cc2cccs2)c1`: -9.37%. With `O=C(COC(=O)Cn1cnc2ccccc21)Nc1cccc2c1C(=O)c1ccccc1C2=O` the figure was 79.2% (active); with `Oc1ccc(N=Cc2sc3ccccc3c2Cl)cc1`, -21.5%; with `O=C(COC(=O)C12CC3CC(CC(O)(C3)C1)C2)NC12CC3CC(CC(C3)C1)C2`, -2.17%. With `O=C(C1=C(O)C(=O)N(c2ncccn2)C1c1cccs1)c1ccco1` (stereo unspecified) the figure was 7.23%; with `COc1ccc(C(=O)NC(C)CCc2ccccc2)c(OC)c1` (stereo unspecified), -4.57%; with `CN(C)Cc1c(C(=O)N/N=C/c2ccccc2OCc2ccc(F)cc2)nnn1-c1nonc1N`, 4.47%.

With `COc1ccc(C2c3ccc(O)cc3Oc3ncn(CCCO)c(=N)c32)cc1OC` (stereo unspecified), the inhibition was -7.63%. With `COc1cc([C@H](Cc2ccccc2)NC(C)=O)oc(=O)c1` the figure was 28.5% (active); with `c1ccc(C(=NNc2nc3ccccc3s2)c2ccccn2)cc1`, 134% (active). Next, `CCCn1c(SCC(=O)Nc2c(C)cccc2C)nnc1C(C)C`: -13.9%; `CCCN(CCC)C(=O)C1c2ccccc2Oc2ccccc21`: -11.4%. With `Clc1ccccc1CSc1nnc(-c2ccco2)c(-c2ccco2)n1` the figure was -6.52%; with `CN1c2ccc(C=O)c3c(C=O)ccc(c23)N(C)C1(C)C`, 68.6% (active).

Take `Nc1ccc2nc3c(=O)[nH]c(=S)[nH]c3nc2c1`: the inhibition is 198% (active). As for `Cc1ccc2nc3c(cc(C(=O)NCCc4ccccc4)c(=N)n3CC3CCCO3)c(=O)n2c1` (stereo unspecified), the inhibition is 3.71%. Turning to `CC/C(C)=N/Nc1nc2sc3c(c2c(=O)[nH]1)CC(C)(C)OC3`, the inhibition is 15.3%. Next, `COc1ccc(Nc2nc(-c3cccnc3)nc3ccccc23)cn1`: 39.8% (active); `Cc1cccn2c(=O)c3cc(C#N)c(=NC(=O)c4cccnc4)n(CC4CCCO4)c3nc12` (stereo unspecified): -2.72%; `CC(C(=O)NC1CCCC1)N1CCN(S(=O)(=O)c2ccccc2Cl)CC1` (stereo unspecified): -0.03%.

Turning to `Cc1cccc(C)c1N1CCN(S(=O)(=O)N2CCOCC2)CC1`, the inhibition is -4.84%. For `Cc1ccn2cc(-c3nonc3C)cc2c1`, the inhibition was 5.46%. Next, `COc1ccc(-c2onc3ccc(C(C)=O)cc23)cc1`: 182% (active); `COc1ccc(C(=O)NCc2nnc(SCCOc3ccccc3)n2C)cc1`: -3.94%. Next, `CCCC(O)(CCC)C(=O)NN(C(=O)CCl)c1cccc(C)c1`: -3.35%; `CC1=NN(C(=O)CCc2ccccc2O)C(O)(C(F)(F)F)C1` (stereo unspecified): 9.05%. Next, `COCCOC(=O)c1sc(=S)n(CCOC)c1N`: 27.9% (active); `O=S(=O)([N-]c1nc2ccccc2nc1-[n+]1ccc(Cc2ccccc2)cc1)c1ccc(Br)s1`: -2.35%.

Regarding `COCCn1c(N)c(NCc2ccccc2)c(=O)[nH]c1=O`, the inhibition is 7.51%.

As for `Cc1ccc2c(c1)nnc1nnc(SCC(=O)O)n12`, the inhibition was 33.8% (active). For `COc1ccc(S(=O)(=O)N2CCOCC2)cc1NC(=O)Cc1c(F)cccc1Cl`, the inhibition was -1.93%. `COc1ccc(CC(=O)Nc2ccc(-c3nnc(-c4ccccc4)o3)cc2)cc1`: the inhibition is -10.3%. With `CCc1ccc(NC(=O)C(=O)N/N=C(\C)CC(=O)NCCOC)cc1` the figure was -6.81%; with `COc1ccccc1-c1cc2nc(NCc3cccc(Cl)c3)ccn2n1`, 2.95%; with `N#CC1=C(N)OC2=C(C(=O)CCC2)C1C1CC=CCC1` (stereo unspecified), 2.64%.

On to `CC(=O)NC(=S)Nc1ccc(NC(=S)NC(=O)c2ccc([N+](=O)[O-])cc2)cc1`, for which the inhibition was -6.29%.

Take `O=C1C2C3C=CC(C4CC34)C2C(=O)N1/N=C/c1ccc(-c2ccccc2[N+](=O)[O-])o1` (stereo unspecified): the inhibition was 1.11%. Next, `CCCSc1ccc([C@H]2N[C@@](Cc3ccccc3)(C(=O)OC)[C@H]3C(=O)N(C)C(=O)[C@@H]23)cc1`: -4.5%; `Cc1cc(Br)cn2c(Cc3ccsc3)c(-c3ccc(C#N)cc3)nc12`: 45.3% (active). Next, `O=C(COC(=O)CCc1c[nH]c(=O)[nH]1)Nc1ccccc1Cl`: 51.4% (active); `Cc1cccc(N2CCC(NCc3c(C(=O)N4CCCCC4)nc4c(C)cccn34)CC2)c1`: -4.25%; `CNS(=O)(=O)c1ccc2c(c1)[nH]c(=S)n2C`: 4.74%.

In the case of `COc1ccc(Nc2ccc([N+](=O)[O-])cn2)cn1`, the inhibition is -45.8%. Next, `CC1(C)OC(=O)C(=CNC(CO)C(=O)O)C(=O)O1` (stereo unspecified): -19.2%; `O=C(COC(=O)c1ccccc1C(=O)N1CCN(c2ccccc2)CC1)NCc1ccccc1`: 5.02%. Next, `O=C1C=C(NCCNc2c(F)c(F)c(CO)c(F)c2F)CCC1`: -15.4%; `COc1ccc(C2=CC(c3cccc(OC)c3)n3nnnc3N2)cc1` (stereo unspecified): 17% (active); `NS(=O)(=O)c1ccc(NC(=O)COC(=O)c2c3c(nc4ccccc24)/C(=C\c2ccc4c(c2)OCO4)CCC3)cc1`: 4.57%. On to `CCOC(=O)N1CCC(NC(=O)Cc2cn(C)c3ccccc23)CC1`, for which the inhibition was -16.7%.

Take `Cc1cc2nc3c(=O)n(Cc4ccccc4)c(=O)[nH]c3nc2cc1N`: the inhibition was 153% (active). Next, `NC(=O)c1ccc(NC(=O)COC(=O)c2c3c(nc4ccccc24)/C(=C\c2ccc4c(c2)OCO4)CCC3)cc1`: -8.01%; `Nc1ccccc1/C=N\N=C/c1ccccc1N`: 8.46%; `O=C1c2ccccc2C(=O)c2c1cccc2N1CCN(CCO)CC1`: 27.1% (active). With `COc1cccc2sc(N(CCCN(C)C)C(=O)CCS(=O)(=O)c3ccccc3)nc12` the figure was 7.07%; with `Cc1ccc(S(=O)(=O)CCC(=O)OCc2ccccc2)cc1`, -7.16%; with `O=C(CN1CCCSc2ccccc21)N1CCN(S(=O)(=O)c2cccc(F)c2)CC1`, 40.1% (active). Next, `COc1ccc(N2CCN(C3CCCCC3NS(=O)(=O)c3ccccc3)CC2)cc1` (stereo unspecified): -0.98%.

One may read the inhibition as the drop in the measured response relative to a control, in per cent.
